Experimental data from PubChem BioAssay (EPA / NIEHS).
Records with an inconclusive call do not appear. Some compounds were tested as several samples or in several runs, with calls that do not always agree. Active and inactive are the calls of the source. Rule for the calls, unless noted: active = hit-call score of the fitted dose curve at least 0.9, where 1 is the maximum; inactive = score below 0.9.

Columns and labels:
[1] = ATG_NFI_CIS: Attagene CIS-FACTORIAL HepG2 Assay for human Nuclear Factor I (NFI) (AID 2282989); settings: HepG2 cis-regulatory reporter, NFI response element transcription; actives raise or lower the signal
In short: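 Read-out: reporter mRNA via RT-PCR plus capillary electrophoresis with fluorescence detection. Transiently transfected HepG2 (endogenous TF activity on cis promoters), 24 h compound exposure; gain or loss of signal fitted against DMSO.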

[2] = target: Myc proto-oncogene protein (Homo sapiens) (UniProt P01106); assay: ATG_Myc_CIS: Attagene CIS-FACTORIAL HepG2 Assay for human Myelocytomatosis (Myc) Proto-Oncogene Transcription Factor (AID 2282990); settings: HepG2, Attagene cis-reporter transcription factor activity; actives raise or lower the signal
Myc proto-oncogene protein (Homo sapiens), sequence (P01106 whole entry, looked up, the tested form may be a part): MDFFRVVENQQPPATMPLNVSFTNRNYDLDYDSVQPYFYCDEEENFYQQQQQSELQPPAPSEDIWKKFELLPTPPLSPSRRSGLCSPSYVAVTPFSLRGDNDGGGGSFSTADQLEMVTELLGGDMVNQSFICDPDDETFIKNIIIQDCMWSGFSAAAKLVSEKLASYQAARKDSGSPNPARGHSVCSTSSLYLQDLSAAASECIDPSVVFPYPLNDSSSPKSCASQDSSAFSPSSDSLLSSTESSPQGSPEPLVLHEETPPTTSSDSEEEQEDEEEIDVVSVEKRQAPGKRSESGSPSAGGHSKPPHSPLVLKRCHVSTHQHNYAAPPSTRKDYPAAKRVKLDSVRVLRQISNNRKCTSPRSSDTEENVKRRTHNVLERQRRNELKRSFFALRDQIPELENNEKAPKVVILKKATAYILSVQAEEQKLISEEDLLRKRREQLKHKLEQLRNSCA
In short: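 After 24 h chemical treatment of HepG2 cells carrying multiplexed cis-regulated reporter constructs, reporter transcripts quantified by RT-PCR and capillary electrophoresis of fluorescent fragments. Gain or loss fitted against DMSO baseline.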

[3] = ATG_NF_kB_CIS: Attagene CIS-FACTORIAL HepG2 Assay for human Nuclear Factor Kappa B (NF-kB) (AID 2282991); settings: HepG2 Attagene cis-factorial NF-kB reporter mRNA; actives raise or lower the signal
In short: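 Measures mRNA induction of an NF-kB-responsive cis-element reporter in HepG2 cells transfected with multiple reporter units, sampled 24 h post-dosing; quantified by fluorescence after RT-PCR and capillary electrophoresis, fitted for activation or inhibition against DMSO.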

[4] = ATG_NRF2_ARE_CIS: Attagene CIS-FACTORIAL HepG2 Assay for human Nuclear Factor Erythroid 2 Related Factor 2 (NFR2) response to Antioxidant Response Elements (ARE) (AID 2282992); settings: HepG2 Attagene ARE/NRF2 reporter, transcription factor activity; actives raise or lower the signal;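 for AC50: reporter mRNA level measured by RT-PCR and capillary electrophoresis fluorescence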
In short: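 Fluorescence intensity of reporter-specific cDNA fragments, separated by capillary electrophoresis, reflects mRNA induction in transfected HepG2 cells at 24 h. Activity is fitted bidirectionally, DMSO serving as baseline.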

[5] = ATG_Oct_MLP_CIS: Attagene CIS-FACTORIAL HepG2 Assay for human Octamer-Binding Transcription Factor (Oct) (AID 2282993); settings: HepG2 Attagene cis-factorial Oct reporter, mRNA; actives raise or lower the signal
In short: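 Read-out: reporter mRNA via RT-PCR plus capillary electrophoresis of 6-FAM-labelled fragments. Transiently transfected HepG2, 24 h exposure, endogenous TF activity on cis elements. Gain or loss of signal fitted relative to DMSO.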

[6] = target: Cellular tumor antigen p53 (Homo sapiens) (UniProt P04637); assay: ATG_p53_CIS: Attagene CIS-FACTORIAL HepG2 Assay for human p53 Transcription Factor (AID 2282994); settings: HepG2 p53 cis-element reporter, Attagene mRNA; actives raise or lower the signal
Cellular tumor antigen p53 (Homo sapiens), sequence (P04637 whole entry, looked up): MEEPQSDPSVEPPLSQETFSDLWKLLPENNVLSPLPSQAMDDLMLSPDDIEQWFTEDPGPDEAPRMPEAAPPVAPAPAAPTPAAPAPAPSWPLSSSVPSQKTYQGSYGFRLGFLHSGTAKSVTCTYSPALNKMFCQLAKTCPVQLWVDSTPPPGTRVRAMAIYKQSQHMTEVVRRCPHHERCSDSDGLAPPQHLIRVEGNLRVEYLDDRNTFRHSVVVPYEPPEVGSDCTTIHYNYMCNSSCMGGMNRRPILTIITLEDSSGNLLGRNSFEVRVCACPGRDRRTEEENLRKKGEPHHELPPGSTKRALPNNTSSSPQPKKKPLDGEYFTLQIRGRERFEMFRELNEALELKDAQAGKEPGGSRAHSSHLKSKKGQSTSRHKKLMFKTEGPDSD
In short: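 Transiently transfected HepG2 (multiple cis reporter transcription units); exposure 24 h; reporter RNA via RT-PCR, 6-FAM extension, 2 h HpaI digest at 37 C, CE detection; DMSO baseline.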

[7] = BSK_3C_uPAR: BioMAP Diversity Plus: 3C Assay for Urokinase-type plasminogen activator receptor (uPAR) Biomarker Activity (AID 2282998); settings: BioMAP 3C HUVEC, uPAR biomarker ELISA; actives raise or lower the signal
In short: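 HUVEC primary cells; 24 h post-dose; uPAR by ELISA; gain or loss of signal fitted bidirectionally vs DMSO baseline.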

[8] = BSK_3C_VCAM1: BioMAP Diversity Plus: 3C Assay for Vascular cell adhesion molecule 1 (VCAM1) Biomarker Activity (AID 2282999); settings: BioMAP 3C HUVEC, VCAM1 ELISA, cytokine-stimulated; actives raise or lower the signal
In short: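 Activity fitted in both directions relative to DMSO, with ELISA measurement of the surface marker on primary HUVEC (3C) at 24 h post-treatment; parallel SRB staining (0.1% SRB, TCA-fixed, 560 nm) flagged overt cytotoxicity.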

[9] = BSK_4H_Eotaxin3: BioMAP Diversity Plus: 4H Assay for Eotaxin 3 Biomarker Activity (AID 2283000); settings: primary human endothelial cells (HUVEC); actives raise or lower the signal
In short: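 ELISA quantitation of CCL26 (Eotaxin-3) protein from chemically dosed human vascular endothelial cells at 24 h; increases and decreases both scored relative to DMSO-treated baseline.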

[10] = target: human Peroxisome Proliferator-activated Receptor alpha (PPARa), PPARA (gene 5465) (UniProt Q07869); assay: ATG_PPARa_TRANS: Attagene TRANS-FACTORIAL HepG2 Assay for human Peroxisome Proliferator-activated Receptor alpha (PPARa) (AID 2283001; active = hit-call score of the fitted dose curve at least 0.9, where 1 is the maximum;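 for AC50: potency for gain of reporter signal over DMSO so agonist or activator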)
human Peroxisome Proliferator-activated Receptor alpha (PPARa), PPARA (gene 5465), sequence (Q07869 whole entry, looked up, the tested form may be a part): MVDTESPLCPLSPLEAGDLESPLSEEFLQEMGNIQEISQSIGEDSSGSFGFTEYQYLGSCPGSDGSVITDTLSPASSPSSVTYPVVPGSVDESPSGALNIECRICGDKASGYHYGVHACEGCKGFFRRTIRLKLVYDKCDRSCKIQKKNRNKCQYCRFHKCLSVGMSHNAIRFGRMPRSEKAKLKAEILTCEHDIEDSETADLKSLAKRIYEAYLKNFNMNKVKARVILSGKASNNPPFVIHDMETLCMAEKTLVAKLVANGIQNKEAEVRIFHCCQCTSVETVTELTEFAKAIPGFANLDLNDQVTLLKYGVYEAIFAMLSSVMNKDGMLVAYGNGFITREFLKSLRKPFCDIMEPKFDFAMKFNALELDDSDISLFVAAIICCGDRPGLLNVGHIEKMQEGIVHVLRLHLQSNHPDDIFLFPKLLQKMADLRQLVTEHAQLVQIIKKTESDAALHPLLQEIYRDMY
In short: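 Reporter transcripts quantified by RT-PCR plus capillary electrophoresis after 24 h treatment, fitted upward relative to DMSO. Cells: human HepG2 transiently carrying multiple GAL4-UAS reporter units driven by NR-Gal4 chimeras.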

[11] = target: human Peroxisome Proliferator-activated Receptor delta (PPARd), PPARD (gene 5467) (UniProt Q03181); assay: ATG_PPARd_TRANS: Attagene TRANS-FACTORIAL HepG2 Assay for human Peroxisome Proliferator-activated Receptor delta (PPARd) (AID 2283002; active = hit-call score of the fitted dose curve at least 0.9, where 1 is the maximum)
human Peroxisome Proliferator-activated Receptor delta (PPARd), PPARD (gene 5467), sequence (Q03181 whole entry, looked up, the tested form may be a part): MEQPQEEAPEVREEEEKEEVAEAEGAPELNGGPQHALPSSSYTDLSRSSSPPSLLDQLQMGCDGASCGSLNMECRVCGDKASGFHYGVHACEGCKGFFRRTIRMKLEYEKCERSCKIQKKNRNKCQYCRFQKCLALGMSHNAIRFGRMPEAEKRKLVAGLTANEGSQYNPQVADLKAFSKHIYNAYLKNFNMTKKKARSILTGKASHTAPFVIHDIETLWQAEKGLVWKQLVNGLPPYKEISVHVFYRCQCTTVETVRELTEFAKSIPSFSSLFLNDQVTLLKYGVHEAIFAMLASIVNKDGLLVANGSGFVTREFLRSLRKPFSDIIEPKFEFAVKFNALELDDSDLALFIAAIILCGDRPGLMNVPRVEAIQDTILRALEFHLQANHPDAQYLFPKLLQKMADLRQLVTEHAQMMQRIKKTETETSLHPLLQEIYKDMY
In short: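 Read-out is induced reporter mRNA, quantified by RT-PCR with fluorescent labelling and capillary electrophoresis after 24 h dosing. Cells are HepG2 transiently carrying multiple GAL4-UAS reporter units driven by exogenous NR-GAL4 chimeras; DMSO serves as baseline.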

[12] = read-out: Intercellular Adhesion Molecule 1 (ICAM1), ICAM1 (gene 3383); assay: BSK_3C_ICAM1: BioMAP Diversity Plus: 3C Assay for Intercellular Adhesion Molecule 1 (ICAM1) Biomarker Activity (AID 2283003); settings: primary human endothelial cells (HUVEC); actives raise or lower the signal
In short: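 ELISA readout of ICAM1 in human umbilical vein endothelial cells in the 3C system, taken 24 h post-dose. Gain or loss of signal versus DMSO was fitted in both directions, with SRB total-protein staining run in parallel.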

[13] = BSK_3C_Proliferation: Cell Proliferation Assessment in the BioMAP Diversity Plus: 3C Assay (AID 2283006); settings: primary human endothelial cells (HUVEC);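 for AC50: potency may reflect either rise or fall in cell number versus DMSO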
In short: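 Proliferation as total protein: sulforhodamine B (0.1%) stain of TCA-fixed subconfluent human umbilical vein endothelial cells, absorbance 560 nm, 48 h after dosing. Activity fitted in both directions against DMSO baseline.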

[14] = target: Peroxisome proliferator-activated receptor gamma (Homo sapiens) (UniProt P37231); assay: ATG_PPARg_TRANS: Attagene TRANS-FACTORIAL HepG2 Assay for human Peroxisome Proliferator-activated Receptor-gamma (PPARg) (AID 2283007; active = hit-call score of the fitted dose curve at least 0.9, where 1 is the maximum)
Peroxisome proliferator-activated receptor gamma (Homo sapiens), sequence (P37231 whole entry, looked up, the tested form may be a part): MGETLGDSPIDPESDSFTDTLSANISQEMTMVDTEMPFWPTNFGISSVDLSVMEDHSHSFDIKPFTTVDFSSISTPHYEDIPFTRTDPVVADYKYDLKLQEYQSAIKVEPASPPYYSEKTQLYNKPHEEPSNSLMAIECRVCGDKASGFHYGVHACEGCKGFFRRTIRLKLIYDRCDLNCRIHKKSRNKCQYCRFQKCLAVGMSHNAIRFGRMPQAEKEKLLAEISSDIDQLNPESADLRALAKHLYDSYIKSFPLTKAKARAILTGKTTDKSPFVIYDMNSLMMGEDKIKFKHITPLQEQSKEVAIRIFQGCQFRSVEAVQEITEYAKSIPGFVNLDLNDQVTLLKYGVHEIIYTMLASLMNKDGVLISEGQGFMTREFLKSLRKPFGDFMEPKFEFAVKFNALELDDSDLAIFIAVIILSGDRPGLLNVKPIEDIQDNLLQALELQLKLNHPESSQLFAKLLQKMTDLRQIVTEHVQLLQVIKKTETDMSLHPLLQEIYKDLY
In short: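 Gain-of-signal endpoint relative to DMSO, derived from reporter mRNA levels quantified by RT-PCR and capillary electrophoresis. Cells were HepG2 transiently expressing a chimeric NR-Gal4 construct with GAL4-UAS reporters, exposed to chemicals for 24 h.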

[15] = target: Nuclear receptor subfamily 1 group I member 2 (Homo sapiens) (UniProt O75469); assay: ATG_PXR_TRANS: Attagene TRANS-FACTORIAL HepG2 Assay for human Pregnane X Receptor (PXR) (AID 2283008; active = hit-call score of the fitted dose curve at least 0.9, where 1 is the maximum)
Nuclear receptor subfamily 1 group I member 2 (Homo sapiens), sequence (O75469 whole entry, looked up, the tested form may be a part): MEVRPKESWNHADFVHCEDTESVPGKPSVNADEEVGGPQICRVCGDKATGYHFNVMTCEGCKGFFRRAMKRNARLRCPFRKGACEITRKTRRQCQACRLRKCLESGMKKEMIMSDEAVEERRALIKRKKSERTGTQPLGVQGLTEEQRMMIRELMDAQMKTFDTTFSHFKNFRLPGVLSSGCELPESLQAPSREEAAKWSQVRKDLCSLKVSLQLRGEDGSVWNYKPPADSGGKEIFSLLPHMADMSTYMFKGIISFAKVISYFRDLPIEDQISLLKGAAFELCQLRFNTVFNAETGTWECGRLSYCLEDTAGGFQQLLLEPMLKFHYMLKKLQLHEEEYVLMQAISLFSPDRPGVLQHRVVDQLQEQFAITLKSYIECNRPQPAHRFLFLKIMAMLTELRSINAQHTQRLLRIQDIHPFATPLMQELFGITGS
In short: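 Transient HepG2 transfectants carrying multiplexed reporter transcription units; PXR activity read through a Gal4 chimera. 24 h exposure. RT-PCR/CE fluorescence; upward curve fit referenced to DMSO.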

[16] = target: human Retinoic Acid Receptor beta (RARb), RARB (gene 5915) (UniProt P10826); assay: ATG_RARb_TRANS: Attagene TRANS-FACTORIAL HepG2 Assay for human Retinoic Acid Receptor beta (AID 2283004; active = hit-call score of the fitted dose curve at least 0.9, where 1 is the maximum)
human Retinoic Acid Receptor beta (RARb), RARB (gene 5915), sequence (P10826 whole entry, looked up, the tested form may be a part): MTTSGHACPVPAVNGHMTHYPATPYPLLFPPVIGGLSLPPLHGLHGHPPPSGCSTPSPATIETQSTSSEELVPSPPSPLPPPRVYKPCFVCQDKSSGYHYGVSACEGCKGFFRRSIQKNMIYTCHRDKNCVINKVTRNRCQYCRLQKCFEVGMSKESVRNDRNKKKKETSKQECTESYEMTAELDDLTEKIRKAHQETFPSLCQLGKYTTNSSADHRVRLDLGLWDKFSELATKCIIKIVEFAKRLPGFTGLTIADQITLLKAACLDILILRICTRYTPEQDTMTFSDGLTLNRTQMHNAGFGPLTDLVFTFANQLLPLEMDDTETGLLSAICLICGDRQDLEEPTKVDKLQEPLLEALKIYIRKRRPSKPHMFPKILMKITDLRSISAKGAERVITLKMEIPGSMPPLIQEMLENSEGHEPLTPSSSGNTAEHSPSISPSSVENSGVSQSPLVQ
In short: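 Fluorescent capillary-electrophoresis detection of GAL4-UAS reporter mRNA defines the endpoint, with induction over DMSO-treated wells scored as activity. Transiently transfected human hepatoma HepG2 cells expressing exogenous NR–Gal4 proteins are exposed to test chemicals for 24 h.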

[17] = target: human Retinoic Acid Receptor gamma (RARg), RARG (gene 5916) (UniProt P13631); assay: ATG_RARg_TRANS: Attagene TRANS-FACTORIAL HepG2 Assay for human Retinoic Acid Receptor gamma (RARg) (AID 2283009; active = hit-call score of the fitted dose curve at least 0.9, where 1 is the maximum)
human Retinoic Acid Receptor gamma (RARg), RARG (gene 5916), sequence (P13631 whole entry, looked up, the tested form may be a part): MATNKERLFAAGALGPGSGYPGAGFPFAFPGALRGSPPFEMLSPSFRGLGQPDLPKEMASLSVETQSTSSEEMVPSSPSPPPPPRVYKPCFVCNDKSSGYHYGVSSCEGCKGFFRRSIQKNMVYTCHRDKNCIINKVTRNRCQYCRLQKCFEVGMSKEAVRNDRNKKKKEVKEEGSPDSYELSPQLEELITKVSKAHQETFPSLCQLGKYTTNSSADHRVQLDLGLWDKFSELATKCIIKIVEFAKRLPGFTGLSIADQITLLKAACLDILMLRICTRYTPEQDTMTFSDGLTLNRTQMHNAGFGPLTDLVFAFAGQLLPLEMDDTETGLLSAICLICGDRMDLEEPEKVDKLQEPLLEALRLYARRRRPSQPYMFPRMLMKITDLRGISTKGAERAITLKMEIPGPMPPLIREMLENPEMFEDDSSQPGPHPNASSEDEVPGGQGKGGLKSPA
In short: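 Transactivation of exogenous RARg-Gal4 fusion measured as reporter transcript induction after 24 h in transfected HepG2 cells. RNA reverse-transcribed, amplified, fluorescently labeled and resolved by capillary electrophoresis; increase relative to DMSO.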

[18] = target: human RAR-related Orphan Receptor beta (RORb), RORB (gene 6096) (UniProt Q92753); assay: ATG_RORb_TRANS: Attagene TRANS-FACTORIAL HepG2 Assay for human RAR-related Orphan Receptor beta (RORb) (AID 2283010; active = hit-call score of the fitted dose curve at least 0.9, where 1 is the maximum)
human RAR-related Orphan Receptor beta (RORb), RORB (gene 6096), sequence (Q92753 whole entry, looked up, the tested form may be a part): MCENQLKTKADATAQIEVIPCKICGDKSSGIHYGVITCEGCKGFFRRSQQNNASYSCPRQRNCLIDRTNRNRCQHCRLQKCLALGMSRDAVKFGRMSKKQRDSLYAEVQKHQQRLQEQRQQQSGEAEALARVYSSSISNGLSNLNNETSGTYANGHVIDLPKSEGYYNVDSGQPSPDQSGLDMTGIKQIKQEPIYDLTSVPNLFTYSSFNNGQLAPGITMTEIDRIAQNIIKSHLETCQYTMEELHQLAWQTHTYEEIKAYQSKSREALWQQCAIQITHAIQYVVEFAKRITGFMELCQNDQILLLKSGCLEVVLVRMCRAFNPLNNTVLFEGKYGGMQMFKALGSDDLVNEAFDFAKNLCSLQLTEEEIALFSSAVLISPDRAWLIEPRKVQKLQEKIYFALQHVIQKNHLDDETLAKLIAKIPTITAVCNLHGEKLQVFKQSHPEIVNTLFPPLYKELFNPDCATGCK
In short: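 Read-out is reporter mRNA induction, quantified by RT-PCR with fluorescent capillary electrophoresis, 24 h post-dose in transiently transfected HepG2 expressing exogenous NR-Gal4 chimera. Activity fitted upward versus DMSO.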

[19] = target: Retinoic acid receptor alpha (Homo sapiens) (UniProt P10276); assay: ATG_RARa_TRANS: Attagene TRANS-FACTORIAL HepG2 Assay for human Retinoic Acid Receptor alpha (RARa) (AID 2283005; active = hit-call score of the fitted dose curve at least 0.9, where 1 is the maximum)
Retinoic acid receptor alpha (Homo sapiens), sequence (P10276 whole entry, looked up, the tested form may be a part): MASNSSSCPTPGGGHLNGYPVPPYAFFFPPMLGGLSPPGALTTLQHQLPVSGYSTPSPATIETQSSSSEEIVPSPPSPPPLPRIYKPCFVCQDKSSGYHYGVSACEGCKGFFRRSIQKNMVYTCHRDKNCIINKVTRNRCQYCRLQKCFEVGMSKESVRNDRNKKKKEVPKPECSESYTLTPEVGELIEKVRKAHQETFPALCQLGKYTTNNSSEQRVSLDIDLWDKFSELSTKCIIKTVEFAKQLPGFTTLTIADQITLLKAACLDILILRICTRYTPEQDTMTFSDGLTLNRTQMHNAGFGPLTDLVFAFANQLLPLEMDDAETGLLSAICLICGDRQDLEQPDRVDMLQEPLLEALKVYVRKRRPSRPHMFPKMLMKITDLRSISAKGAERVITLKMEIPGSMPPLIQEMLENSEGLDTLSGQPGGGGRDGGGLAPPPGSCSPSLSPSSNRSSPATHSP
In short: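 Reporter transcripts, measured by RT-PCR with fluorescent labeling and capillary electrophoresis after 24 h dosing, reflect activity of an exogenous human RARa–GAL4 fusion in transiently transfected HepG2. Fitted for increase relative to DMSO.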

[20] = BSK_3C_TissueFactor: BioMAP Diversity Plus: 3C Assay for Tissue Factor Biomarker Activity (AID 2282997); settings: BioMAP 3C HUVEC, tissue factor biomarker readout; actives raise or lower the signal
In short: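 In this endothelial system, HUVEC are treated for 24 h and Tissue Factor is assessed by ELISA, normalised to DMSO.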

Measured: AC50

CCn1c2ccccc2c2cc(N)ccc21
active: [4] 26.4 µM | [7] 1.82 µM | [13] 13.3 µM | [14] 22.9 µM | [15] 4.67 µM
not listed: [16] | [17] | [18] | [19] | [20]
inactive: all other assays above

CCCCOCCOCCSC#N
active: [4] 16.7 µM | [14] 19.8 µM | [15] 3.36 µM
inactive: [1] | [2] | [3] | [5] | [6] | [10] | [11]

CCCCCOC(=O)CCC
not listed: [7] | [8] | [9] | [12] | [13] | [14] | [19] | [20]
inactive: all other assays above

C#C[C@]1(O)CC[C@H]2[C@@H]3CCC4=Cc5oncc5C[C@]4(C)[C@H]3CC[C@@]21C
active: [1] 57.1 µM | [5] 29 µM | [6] 24.7 µM | [7] 6.51 µM | [10] 176 µM | [13] 20 µM | [15] 5.38 µM
not listed: [16] | [17] | [18] | [19] | [20]
inactive: all other assays above

Nc1cc(N)cc(C(=O)O)c1
inactive: [1] | [2] | [3] | [4] | [5]

O=C(O)c1snc(Cl)c1Cl
inactive: [1] | [2] | [6] | [10] | [11] | [15]
active: [3] 100 µM | [4] 27.4 µM | [5] 155 µM | [14] 25.3 µM

CCCCCCOC(=O)CC
inactive: [1] | [2] | [3] | [4] | [5] | [6] | [10] | [11] | [14] | [15] | [18]

N#Cc1ccccc1
inactive: [1] | [2] | [3] | [4] | [5] | [6] | [10] | [11] | [14] | [15]

O=C1CCCCCCCCCCOCCCCO1
active: [4] 167 µM | [10] 40 µM | [14] 59.3 µM
inactive: [1] | [2] | [3] | [5] | [6] | [11] | [19] | [15] | [17]

CC(=O)OCCC(C)CC(C)(C)C (stereo not given)
not listed: [10] | [14] | [16] | [17] | [18] | [19] | [20]
inactive: all other assays above

Nc1cc([N+](=O)[O-])ccc1O
inactive: [1] | [2] | [3] | [5] | [6] | [20] | [7] | [8] | [9] | [10] | [11] | [12] | [13] | [14] | [15] | [18]
active: [4] 38.1 µM | [9] 14.9 µM

CCCCC(CC)COCCC#N (stereo not given)
active: [13] 20 µM
not listed: [10] | [11] | [16] | [17] | [18] | [19] | [20]
inactive: all other assays above

Cc1ccc(S)cc1
active: [6] 65.1 µM | [14] 22.8 µM
inactive: [1] | [2] | [3] | [4] | [5] | [10] | [11] | [15]

O=C(O)c1ccc([N+](=O)[O-])cc1
not listed: [10] | [11] | [14] | [15] | [16] | [17] | [18] | [19]
inactive: all other assays above

CCCCCCCCCCCCCCCC(=O)OC[C@H](O)[C@H]1OC(=O)C(O)=C1O
inactive: [1] | [2] | [3] | [5] | [6] | [10] | [11]
active: [4] 66.8 µM

NCCNCCN
not listed: [16] | [17] | [19] | [20]
inactive: all other assays above

COC(=O)Cc1cccc2ccccc12
active: [14] 66.5 µM
inactive: [1] | [2] | [3] | [4] | [5] | [6] | [10] | [11] | [15]

CCCc1c(OCCCOc2ccc(OCC(=O)O)cc2)ccc(C(C)=O)c1O
active: [10] 0.322 µM | [11] 0.0841 µM | [14] 0.195 µM | [15] 26.6 µM
inactive: [1] | [2] | [3] | [4] | [5] | [6]

O=C(Nc1ccccc1)c1cc([N+](=O)[O-])ccc1Cl
inactive: [1] | [2] | [3] | [5] | [10] | [11]
active: [4] 34.6 µM | [6] 68.6 µM | [14] 19.8 µM | [15] 3.82 µM

CCC(=O)OCCC(C)CCC=C(C)C (stereo not given)
inactive: [1] | [2] | [3] | [5] | [6] | [10] | [11] | [14] | [15]
active: [4] 63.9 µM
